From paper PMC7862700, “An all-to-all approach to the identification of sequence-specific readers for epigenetic DNA modifications on cytosine”

How the values were obtained:
Experiment in all cases: DAPPL (digital affinity profiling via proximity ligation, sequencing); 10 mM Tris-HCl pH 7.5, 50 mM NaCl, 1 mM DTT, 4% glycerol, room temperature, 30 min; GST-TFs on glutathione beads, 16-mer random dsDNA library, 0.1% formaldehyde crosslink after washing; high values mean tight binding
Settings in all cases: protein: recombinant; tags: N-terminal GST; dsDNA, one strand shown
FLI1 = biological target: T1, FLI1 (Homo sapiens, UniProt Q01543 1-452)
T1 sequence: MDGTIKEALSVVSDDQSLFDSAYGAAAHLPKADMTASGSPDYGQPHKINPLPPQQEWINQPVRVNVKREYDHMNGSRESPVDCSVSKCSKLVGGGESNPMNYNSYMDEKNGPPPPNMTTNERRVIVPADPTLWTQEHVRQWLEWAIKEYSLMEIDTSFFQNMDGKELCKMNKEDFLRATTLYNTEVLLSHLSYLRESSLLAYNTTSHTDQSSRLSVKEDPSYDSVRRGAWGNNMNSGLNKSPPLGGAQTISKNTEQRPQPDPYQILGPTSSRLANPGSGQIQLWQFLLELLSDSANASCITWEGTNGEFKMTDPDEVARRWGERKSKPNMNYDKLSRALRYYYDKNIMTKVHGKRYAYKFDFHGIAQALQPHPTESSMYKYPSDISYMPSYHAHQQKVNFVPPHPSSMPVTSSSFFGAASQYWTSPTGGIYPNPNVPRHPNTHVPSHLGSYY
In short: (§1)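 Pools were built from human transcription factors expressed in yeast as GST fusions, captured on glutathione beads and DNA-barcoded, along with a tag-only sample. Incubation with 200 nmole of a 16-mer random double-stranded DNA library lasted 30 min at room temperature in Tris/NaCl/DTT/glycerol buffer, and was followed by washing, 0.1% formaldehyde crosslinking, proximity ligation, PCR amplification and Illumina NextSeq500 sequencing. Binding signal is the quotient of each hexamer's read frequency for a factor and its frequency for the tag-only sample.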

ELK1 = biological target: T2, ELK1 (Homo sapiens, UniProt P19419 1-428)
T2 sequence: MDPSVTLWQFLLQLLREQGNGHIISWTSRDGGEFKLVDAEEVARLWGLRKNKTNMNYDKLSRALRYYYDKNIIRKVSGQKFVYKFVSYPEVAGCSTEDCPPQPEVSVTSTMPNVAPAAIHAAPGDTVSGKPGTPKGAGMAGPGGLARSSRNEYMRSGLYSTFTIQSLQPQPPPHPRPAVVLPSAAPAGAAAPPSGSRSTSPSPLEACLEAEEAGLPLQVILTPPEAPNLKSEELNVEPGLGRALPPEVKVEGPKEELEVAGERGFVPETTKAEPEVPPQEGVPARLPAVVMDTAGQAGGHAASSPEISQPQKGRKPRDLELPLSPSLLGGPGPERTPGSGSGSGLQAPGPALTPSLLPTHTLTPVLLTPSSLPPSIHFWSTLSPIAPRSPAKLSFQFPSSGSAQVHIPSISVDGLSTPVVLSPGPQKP
In short: as §1

GABPA = biological target: T3, GABPA (Homo sapiens, UniProt Q06546 1-454)
T3 sequence: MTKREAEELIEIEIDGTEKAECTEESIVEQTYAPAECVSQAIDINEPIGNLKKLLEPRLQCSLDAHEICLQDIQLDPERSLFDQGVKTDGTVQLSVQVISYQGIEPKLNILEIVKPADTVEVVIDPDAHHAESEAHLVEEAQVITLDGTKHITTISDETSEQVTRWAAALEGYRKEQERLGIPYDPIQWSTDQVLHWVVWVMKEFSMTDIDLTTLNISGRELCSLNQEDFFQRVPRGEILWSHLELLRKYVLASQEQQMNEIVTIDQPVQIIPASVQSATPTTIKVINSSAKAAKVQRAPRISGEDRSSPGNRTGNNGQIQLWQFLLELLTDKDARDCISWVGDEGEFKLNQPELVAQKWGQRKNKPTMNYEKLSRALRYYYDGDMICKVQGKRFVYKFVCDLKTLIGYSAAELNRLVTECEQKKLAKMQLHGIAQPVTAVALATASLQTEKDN
In short: as §1

ERG = biological target: T4, ERG (Homo sapiens, UniProt P11308 1-479)
T4 sequence: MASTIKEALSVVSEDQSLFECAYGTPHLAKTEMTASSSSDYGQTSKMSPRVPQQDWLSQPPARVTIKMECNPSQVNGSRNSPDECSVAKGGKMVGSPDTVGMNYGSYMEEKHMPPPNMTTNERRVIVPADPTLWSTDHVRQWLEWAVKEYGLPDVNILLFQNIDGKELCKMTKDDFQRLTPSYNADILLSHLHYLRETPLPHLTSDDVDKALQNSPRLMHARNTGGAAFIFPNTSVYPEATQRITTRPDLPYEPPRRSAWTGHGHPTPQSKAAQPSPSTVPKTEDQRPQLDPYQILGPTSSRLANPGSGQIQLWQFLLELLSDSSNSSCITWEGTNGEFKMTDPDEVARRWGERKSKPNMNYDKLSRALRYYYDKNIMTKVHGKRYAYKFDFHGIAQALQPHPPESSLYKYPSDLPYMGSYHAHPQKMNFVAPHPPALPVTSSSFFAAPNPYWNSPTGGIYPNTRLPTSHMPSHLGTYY
In short: as §1

ELF1 = ELF1 (Homo sapiens, UniProt P32519 1-619)
Sequence of ELF1 (P32519 whole entry): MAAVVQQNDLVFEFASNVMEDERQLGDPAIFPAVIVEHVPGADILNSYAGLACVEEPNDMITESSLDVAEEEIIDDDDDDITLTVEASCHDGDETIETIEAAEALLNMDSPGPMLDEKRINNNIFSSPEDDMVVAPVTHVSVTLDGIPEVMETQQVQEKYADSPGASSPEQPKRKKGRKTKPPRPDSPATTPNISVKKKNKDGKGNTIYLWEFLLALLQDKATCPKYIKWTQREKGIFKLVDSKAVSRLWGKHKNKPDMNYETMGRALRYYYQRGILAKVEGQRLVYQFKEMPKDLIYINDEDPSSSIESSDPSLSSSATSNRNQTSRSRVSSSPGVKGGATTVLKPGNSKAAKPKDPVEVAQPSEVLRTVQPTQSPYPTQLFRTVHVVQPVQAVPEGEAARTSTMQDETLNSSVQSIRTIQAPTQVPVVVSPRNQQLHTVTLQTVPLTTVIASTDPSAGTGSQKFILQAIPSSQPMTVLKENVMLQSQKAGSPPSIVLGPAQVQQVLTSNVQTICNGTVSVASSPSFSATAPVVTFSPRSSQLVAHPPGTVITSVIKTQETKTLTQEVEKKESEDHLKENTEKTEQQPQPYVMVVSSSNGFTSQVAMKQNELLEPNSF
In short: as §1

EHF = biological target: T5, EHF (Homo sapiens, UniProt Q9NZC4 1-300)
T5 sequence: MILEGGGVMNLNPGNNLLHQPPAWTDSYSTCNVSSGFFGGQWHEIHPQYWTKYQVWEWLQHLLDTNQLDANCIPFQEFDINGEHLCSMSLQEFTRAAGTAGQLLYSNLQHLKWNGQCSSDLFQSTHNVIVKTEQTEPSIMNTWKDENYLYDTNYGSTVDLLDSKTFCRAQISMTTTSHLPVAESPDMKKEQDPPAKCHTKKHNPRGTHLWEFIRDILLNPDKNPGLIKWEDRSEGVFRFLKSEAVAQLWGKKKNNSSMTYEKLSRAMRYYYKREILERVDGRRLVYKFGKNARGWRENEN
In short: as §1

SPI1 = SPI1 (Homo sapiens, UniProt P17947 1-270)
In short: as §1

SPIB = SPIB (Homo sapiens, UniProt Q01892 1-262)
Sequence of SPIB (Q01892 whole entry): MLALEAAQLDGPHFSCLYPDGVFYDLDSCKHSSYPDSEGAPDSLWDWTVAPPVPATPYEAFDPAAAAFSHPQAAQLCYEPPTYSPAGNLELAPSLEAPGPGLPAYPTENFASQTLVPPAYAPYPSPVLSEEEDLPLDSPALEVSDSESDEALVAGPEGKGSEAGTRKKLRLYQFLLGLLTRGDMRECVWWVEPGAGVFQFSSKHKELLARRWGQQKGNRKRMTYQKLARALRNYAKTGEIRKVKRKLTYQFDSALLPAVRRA
In short: as §1

ELK3 = biological target: T6, ELK3 (Homo sapiens, UniProt P41970 1-407)
T6 sequence: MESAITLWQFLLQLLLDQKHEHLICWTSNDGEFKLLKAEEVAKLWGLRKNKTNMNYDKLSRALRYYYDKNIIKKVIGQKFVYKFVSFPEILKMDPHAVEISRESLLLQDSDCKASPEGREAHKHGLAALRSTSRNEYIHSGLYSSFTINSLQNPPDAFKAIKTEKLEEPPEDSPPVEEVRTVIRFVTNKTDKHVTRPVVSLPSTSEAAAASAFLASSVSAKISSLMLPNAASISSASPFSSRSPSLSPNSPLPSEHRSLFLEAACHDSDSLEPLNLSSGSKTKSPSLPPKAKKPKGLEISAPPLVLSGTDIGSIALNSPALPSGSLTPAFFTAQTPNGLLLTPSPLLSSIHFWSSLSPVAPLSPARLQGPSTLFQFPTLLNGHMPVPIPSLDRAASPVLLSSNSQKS
In short: as §1

Row | Sequence | binding signal (FLI1) | binding signal (ELK1) | binding signal (GABPA) | binding signal (ERG) | binding signal (ELF1) | binding signal (EHF) | binding signal (SPI1) | binding signal (SPIB) | binding signal (ELK3)
1 | TTACTT | 1.44 fold enrichment (6-mer frequency, TF over GST control) | 1.53 fold enrichment (6-mer frequency, TF over GST control) | 1.44 fold enrichment (6-mer frequency, TF over GST control) | 1.44 fold enrichment (6-mer frequency, TF over GST control) | 1.53 fold enrichment (6-mer frequency, TF over GST control) | 1.58 fold enrichment (6-mer frequency, TF over GST control) | 1.59 fold enrichment (6-mer frequency, TF over GST control) | 1.58 fold enrichment (6-mer frequency, TF over GST control) | 1.64 fold enrichment (6-mer frequency, TF over GST control)
2 | CCTGAT | 1.27 fold enrichment (6-mer frequency, TF over GST control) | 1.56 fold enrichment (6-mer frequency, TF over GST control) | 1.5 fold enrichment (6-mer frequency, TF over GST control) | 1.42 fold enrichment (6-mer frequency, TF over GST control) | 1.38 fold enrichment (6-mer frequency, TF over GST control) | 1.45 fold enrichment (6-mer frequency, TF over GST control) | 1.5 fold enrichment (6-mer frequency, TF over GST control) | 1.6 fold enrichment (6-mer frequency, TF over GST control) | 1.45 fold enrichment (6-mer frequency, TF over GST control)
3 | TGCTTC | 2.13 fold enrichment (6-mer frequency, TF over GST control) | 2.3 fold enrichment (6-mer frequency, TF over GST control) | 2.09 fold enrichment (6-mer frequency, TF over GST control) | 2.37 fold enrichment (6-mer frequency, TF over GST control) | 2 fold enrichment (6-mer frequency, TF over GST control) | 2.16 fold enrichment (6-mer frequency, TF over GST control) | 2.24 fold enrichment (6-mer frequency, TF over GST control) | 2.31 fold enrichment (6-mer frequency, TF over GST control) | 2.47 fold enrichment (6-mer frequency, TF over GST control)
4 | ATGGCA | 1.26 fold enrichment (6-mer frequency, TF over GST control) | 1.22 fold enrichment (6-mer frequency, TF over GST control) | 1.26 fold enrichment (6-mer frequency, TF over GST control) | 1.27 fold enrichment (6-mer frequency, TF over GST control) | 1.24 fold enrichment (6-mer frequency, TF over GST control) | 1.35 fold enrichment (6-mer frequency, TF over GST control) | 1.21 fold enrichment (6-mer frequency, TF over GST control) | 1.19 fold enrichment (6-mer frequency, TF over GST control) | 1.22 fold enrichment (6-mer frequency, TF over GST control)
5 | ACCTAA | 1.19 fold enrichment (6-mer frequency, TF over GST control) | 1.08 fold enrichment (6-mer frequency, TF over GST control) | 1.17 fold enrichment (6-mer frequency, TF over GST control) | 1.13 fold enrichment (6-mer frequency, TF over GST control) | 1.18 fold enrichment (6-mer frequency, TF over GST control) | 1.12 fold enrichment (6-mer frequency, TF over GST control) | 1.2 fold enrichment (6-mer frequency, TF over GST control) | 1.19 fold enrichment (6-mer frequency, TF over GST control) | 1.2 fold enrichment (6-mer frequency, TF over GST control)
6 | CCTTTT | 1.49 fold enrichment (6-mer frequency, TF over GST control) | 1.46 fold enrichment (6-mer frequency, TF over GST control) | 1.46 fold enrichment (6-mer frequency, TF over GST control) | 1.56 fold enrichment (6-mer frequency, TF over GST control) | 1.52 fold enrichment (6-mer frequency, TF over GST control) | 1.49 fold enrichment (6-mer frequency, TF over GST control) | 2.05 fold enrichment (6-mer frequency, TF over GST control) | 1.67 fold enrichment (6-mer frequency, TF over GST control) | 1.64 fold enrichment (6-mer frequency, TF over GST control)
7 | GAATTT | 1.21 fold enrichment (6-mer frequency, TF over GST control) | 1.11 fold enrichment (6-mer frequency, TF over GST control) | 1.21 fold enrichment (6-mer frequency, TF over GST control) | 1.24 fold enrichment (6-mer frequency, TF over GST control) | 1.17 fold enrichment (6-mer frequency, TF over GST control) | 1.13 fold enrichment (6-mer frequency, TF over GST control) | 1.24 fold enrichment (6-mer frequency, TF over GST control) | 1.28 fold enrichment (6-mer frequency, TF over GST control) | 1.19 fold enrichment (6-mer frequency, TF over GST control)
8 | CAAAAA | 1.14 fold enrichment (6-mer frequency, TF over GST control) | 1.04 fold enrichment (6-mer frequency, TF over GST control) | 1.16 fold enrichment (6-mer frequency, TF over GST control) | 1.07 fold enrichment (6-mer frequency, TF over GST control) | 1.16 fold enrichment (6-mer frequency, TF over GST control) | 1.2 fold enrichment (6-mer frequency, TF over GST control) | 1.32 fold enrichment (6-mer frequency, TF over GST control) | 1.19 fold enrichment (6-mer frequency, TF over GST control) | 1.17 fold enrichment (6-mer frequency, TF over GST control)
